High-throughput results: PubChem BioAssay, National Center for Advancing Translational Sciences (NCATS)
A selection: hits, their analogues and other compounds. The true share with any hit is near 19%.
KB-V1 MDR tox: kills drug-selected multidrug resistant KB-V1 cells; KB-V1 MDR cells viability, CellTiter-Glo, 72 h; Potency, µM (highest dose often 46.1 µM), most hits filed as cytotoxic; 400,000 compounds, 3.4% hits; AID 1347076; note: nearly all actives have a fitted effect of over 60% in size
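Cells of the MDR subline KB-V1 are plated, dosed with compound at multiple concentrations, and incubated 72 h at 37 degrees C; CellTiter-Glo is then added and luminescence read after 10 min.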
DT40 TDP1 CPT: growth inhibition of DT40 Tdp1-/-;hTDP1 cells with camptothecin (screen for TDP1 inhibitors) | chicken DT40 Tdp1-/-;hTDP1 cells + 20 nM CPT, ATP luminescence, 48 h | AID 686979 | 420,000 compounds, 12% hits | Potency, µM (series often up to 46.2 µM), usual class: inhibitors; note: nearly all actives have a fitted effect of over 55% in size
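Cell growth measured by CellTiter-Glo luminescence after a minimum 48 h, 37 C compound exposure with 20 nM CPT in Tdp1-knockout DT40 cells stably expressing hTDP1, seeded 400/well; qHTS titration format.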
HT1080 IDH1KD tx: HT-1080 IDH1 knockdown cell toxicity (counter line). HT-1080 IDH1 knockdown viability, ATP luminescence, 48 h. 360,000 compounds, 2% hits. Potency, µM (top dose mostly 46.1 µM), actives largely listed as cytotoxic. AID 686971
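Knockdown cells (IDH1KD HT-1080) received compounds 2 h after plating at 750 cells/well and were kept 48 h at 37 °C in 5% FBS RPMI. A CellTiter-Glo luminescence read gave % activity for curve fitting.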
TDP1 cell noCPT: qHTS for Inhibitors of human tyrosyl-DNA phosphodiesterase 1 (TDP1): qHTS in cells in absence of CPT | DT40 Tdp1-/- hTDP1 cells, no CPT, ATP luminescence, 48 h | Potency, µM (top dose mostly 46.2 µM), most hits filed as inhibitors | 420,000 compounds, 15% hits | AID 686978, 2013; note: nearly all actives have a fitted effect of over 55% in size
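Growth of hTDP1-complemented DT40 Tdp1-knockout cells is measured by ATP luminescence after at least 48 hr compound exposure at 37 °C, with DMSO substituting for the 20 nM CPT used in the parallel screen.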
KB-3-1 cytotox: KB-3-1 parental cell cytotoxicity; 400,000 compounds, 1.4% hits; Potency, µM (top dose mostly 46.1 µM), usual class: cytotoxic; AID 1347075; KB-3-1 viability, CellTiter-Glo ATP luminescence, 72 h; note: nearly all actives have a fitted effect of over 60% in size
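Viability of parental KB-3-1 cells, measured by CellTiter-Glo luminescence, followed a 72 h incubation at 37 °C with pinned compounds in phenol-red-free DMEM containing 10% FBS.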
HT1080-NT tox: kills 2HG-producing HT-1080-NT fibrosarcoma cells; HT-1080-NT fibrosarcoma viability, CellTiter-Glo ATP luminescence, 48 h; Potency, µM (highest dose often 46.1 µM), most hits filed as cytotoxic; 360,000 compounds, 1.6% hits; AID 686970;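 note: NT is the 2HG producing partner of a matched IDH1 knockdown line; nearly all actives have a fitted effect of over 55% in size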
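Viability by CellTiter-Glo luminescence after 48 h compound exposure at 37C of HT-1080-NT cells (750/well, RPMI, 5% FBS). % activity scaled between DMSO wells and medium-only wells, then curve-fitted and categorized by curve class.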
Numbers stand for hits; - = inactive; ? = inconclusive; . = not tested or not shown; [ ] = another dose, or the depositor's remark. Calls come from the whole dose curve; as a rule, active = well fitted curve in the direction sought with a large enough effect; inconclusive = small, poorly fitted or top-dose-only effect, or another doubt; inactive = no such curve, though single readings can be large; an effect the other way counts as inactive or inconclusive.

SMILES | KB-V1 MDR tox | DT40 TDP1 CPT | HT1080 IDH1KD tx | TDP1 cell noCPT | KB-3-1 cytotox | HT1080-NT tox
O=C(/C=C/c1ccco1)OCC1CCCN2CCCCC12 (stereo not given) | - | - | - | - | - | -
CN(C)S(=O)(=O)c1ccc(F)c(C(=O)Nc2ccccc2C(=O)NC2CC2)c1 | - | - | - | ? | - | -
CCOc1ccccc1CNS(=O)(=O)c1cnc(N)nc1 | . | - | . | ? | . | .
CCCc1cc(C(=O)N(C2CCCCC2)C2CCCCC2)no1 | - | ? | - | 29µM | - | -
O=C(c1ccccc1)N1CCc2cc(CNS(=O)(=O)c3ccc(Cl)s3)ccc21 | . | ? | . | 16.4µM | . | .
O=C(NCCc1ccccc1)c1ccc(CS(=O)(=O)Cc2ccccc2F)o1 | 14.6µM | - | - | ? | - | -
Cc1ccccc1NS(=O)(=O)c1ccc(OCC(=O)NCc2ccco2)cc1 | ? | - | - | ? | - | -
COc1ccccc1CNC(=O)CC1N=C2c3ccccc3N=C(SCC(=O)Nc3ccc(F)cc3)N2C1=O (stereo not given) | - | 25.9µM | . | ? | - | .
COc1ccc(CCNc2ccc(S(=O)(=O)N3CCCC3)cc2[N+](=O)[O-])cc1 | ? | 15µM | - | ? | - | -
CC1CCC(NC(=O)c2ccc(CS(=O)(=O)Cc3ccccc3F)o2)CC1 (stereo not given) | ? | - | - | ? | - | -
O=C(Cn1cc2ccccc2n1)N1CCOc2ccc(C(O)C3CCCCC3)cc2C1 (stereo not given) | . | -[9.04 µM] | . | ? | . | .
CNC(=S)N/N=C/c1cc(C)n(-c2ccc(Cl)c(Cl)c2)c1C | - | 23µM | - | ? | - | -
N#C/C(=C\c1c[nH]c2ccccc12)C(=O)Nc1ncc(Cc2ccc(Cl)cc2Cl)s1 | ? | ? | ? | 16.4µM | - | ?
COc1ccc(-c2cc3c(=O)n(CC(=O)Nc4cc(F)ccc4F)ccn3n2)cc1OC | - | - | . | - | ? | .
CCOC(=O)[C@]12CCCC=C1N(Cc1ccccc1)C(=O)[C@H](CC(=O)N1CCCC1)C2 | ? | - | - | ? | - | -
COc1ccc(C2CC(=O)Nc3cc(OC)c(OC)cc32)cc1Br (stereo not given) | - | - | - | - | - | -
COc1ccc(NC(=O)c2c(C)oc3ccc(O)c(CN4CCCCCC4)c23)cc1 | - | 20.6µM | . | 23.1µM | - | .
O=C(NCCCCCCNC(=O)c1cccs1)c1cccs1 | ? | - | - | ? | - | -
COc1cc2oc3ccc(C#Cc4ccc(N)cc4)cc3c(=O)c2cc1OC | - | ? | - | ? | - | -
CCOc1ccc(NC(=O)c2c(NCc3cccs3)sc3c2CCCCC3)cc1 | - | ? | . | 23µM | - | .
Cc1nn(-c2ccccc2)c(Cl)c1C(=O)N1CCN(C)CC1 | - | - | - | - | - | -
CCOc1ccc2nc(NC(=S)N(C)C)sc2c1 | ? | 1.3µM | - | 1.2µM | - | -
CC(=O)c1cccc(-c2ccnc3c2CC(C(=O)Nc2ccc(F)c(Cl)c2)O3)c1 (stereo not given) | 20.6µM | 18.4µM | ? | 20.6µM | ? | ?
CN(Cc1ccccc1)C(=O)COc1cc(Cl)ccc1Cl | - | - | - | - | - | -
S=C(NCCN1CCCCC1)Nc1ccc(Br)cc1 | - | - | - | ? | - | -
SMILES | KB-V1 MDR tox | DT40 TDP1 CPT | HT1080 IDH1KD tx | TDP1 cell noCPT | KB-3-1 cytotox | HT1080-NT tox
CC(C)Oc1cc(F)ccc1-c1cc(C(=O)NCc2cccs2)[nH]n1 | - | ? | - | ? | - | -
OCC1(CCOc2ccccc2)CCN(Cc2ccc3c(c2)OCCO3)CC1 | - | - | - | - | - | -
O=C(NC(=S)Nc1ccc(S(=O)(=O)N2CCCC2)cc1)C1CCC1 | - | ? | - | 16µM | - | -
COc1ccc(NC(=O)CCN2CCN(c3ccc(F)cc3)CC2)cc1 | - | 23.1µM | - | ? | - | -
O=C(CCCN1C(=O)c2cccc3cccc(c23)C1=O)N1CCN(c2ccccc2O)CC1 | 6.5µM | ? | - | 15µM | ? | -
NC(=O)CC12CC3CC(C1)CC(CC(N)=O)(C3)C2 | - | ? | - | - | - | -
O=C(COC(=O)C1CC2CCCC(C1)C2=O)Nc1nc(-c2ccc(F)c(F)c2)cs1 (stereo not given) | - | ? | - | ? | - | -
Nc1nonc1-c1nc2ccccc2n1CC(=O)Nc1ccccc1 | ? | 6.51µM | ? | ? | ? | ?
